In PubChem BioAssay (EPA / NIEHS):
Activity calls are given as the source filed them. Rule for the calls: active = hit-call score of the fitted dose curve at least 0.9, where 1 is the maximum; inactive = score below 0.9.

experiment: CCTE_Shafer_MEA_acute_network_burst_percentage: CCTE's Neural Acute Assay for Percentage of Network Bursts, Shafer Lab (AID 2284022);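 note: curves fitted for loss so actives lower network burst percentage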
Experimental: CCTE_Shafer_MEA_acute assay is conducted using Axion Biosystems 48 well microelectrode array (MEA) plates and Maestro recording system. Each well of the MEA plate contains a grid of 16 microelectrodes embedded in the culture surface. Electrically active cells, such as neurons, can be cultured over the electrodes, and electrical activity in these cells can be recorded extracellularly. The spontaneous firing of neurons is captured from each electrode on a microsecond timescale providing both temporally and spatially precise data. […] The CCTE_Shafer_MEA_acute assay uses primary cultures of rat cortical neurons. As these cultures mature over time, neural networks develop functional activity and form cohesive networks in which electrical activity can be highly coordinated. Baseline 40-minute recordings are made on days post-plating 13 or 15, followed by a secondary 40-minute recording after chemical exposure.CCTE_Shafer_MEA_acute_network_burst_percentage is a component of the CCTE_Shafer_MEA_acute assay. It measures the percent of spikes (action potential firings) in network bursts (temporally-clustered groups of spikes across multiple electrodes) as the number of spikes occuring in network bursts divided by the total number of spikes during a recording in a microelectrode array (MEA) using Axion Biosystems Maestro 768 channel amplifier with the AxIS adaptive spike detector. The recordings before and after chemical treatment are used to calculate a percent change in the network burst percentage in each well.Data from the assay component CCTE_Shafer_MEA_acute_network_burst_percentage was analyzed into 1 assay endpoint. This assay endpoint, CCTE_Shafer_MEA_acute_network_burst_percentage, was analyzed in the negative analysis fitting direction relative to DMSO as the negative control and baseline of activity. Using a type of functional reporter, gain or loss-of-signal activity can be used to understand electrical activity.
Spontaneous activity in the cortical cultures was recorded using an Axion Biosystems Maestro 768 channel amplifier and Axion Integrated Studios (AxIS) v1.8 (or later) software. The amplifier recorded from all channels simultaneously (gain = 1200 x; sampling rate = 12.5 kHz/channel): raw signals were filtered with a Butterworth band-pass filter (300-5000 Hz), which filters out slower local field potentials leaving only fast potentials, i.e., "spikes", arising from extracellular currents associated with action potentials (Pine 2006; Wheeler and Nam 2011). On-line spike detection of filtered signals was conducted with the AxIS adaptive spike detector, using a threshold of 8x the root mean squared (rms) noise on each channel. Any electrodes with rms noise levels greater than 5 uV were grounded (e.g., no data were recorded). Once grounded, an electrode was grounded for the duration of the experiment. All recordings were conducted at 37 C. Wells were deemed usable if on the day of the exposure >/= 10 electrodes were active (defined as >/= 5 spikes/min). On DIV 13 or 15, a minimum of three wells from one cortical culture preparation were treated with each compound (0.03-40 uM). Prior to recording baseline activity, each mwMEA plate was placed in the Maestro at 37 C and allowed to sit for 20 min while firing rates stabilized. Baseline activity (40 min) was recorded before the addition of each compound. An additional 40 min of spontaneous activity was recorded in the presence of each compound. Changes in network parameters relative to baseline were assessed following compound treatment.

Compound | AC50 | outcome
c1ccc2c(c1)Nc1ccccc1S2 | 20 µM (active) | –
CCC1(c2ccccc2)C(=O)N=C(O)NC1=O (stereo unspecified) | – | inactive
ClC1=C(Cl)C2(Cl)C3C(Cl)C(Cl)CC3C1(Cl)C2(Cl)Cl (stereo unspecified) | 33.8 µM (active) | –
COP(=O)(CCC(=O)NCO)OC | – | inactive
[N-]=[N+]=[N-] | – | inactive
CCOc1ccc(C(C)(C)COCc2cccc(Oc3ccccc3)c2)cc1 | 23.8 µM (active) | –
CCC(C)(C)c1ccc(O)cc1 | – | inactive
O=C(O)C1C(C(=O)O)C2(Cl)C(Cl)=C(Cl)C1(Cl)C2(Cl)Cl (stereo unspecified) | – | inactive
Cc1ccc(N)cc1N | – | inactive
Nc1ccc2ccccc2c1 | – | inactive
ClC(Cl)(Cl)c1ccccc1 | – | inactive
CC(C)(C)c1ccccc1OP(=O)(Oc1ccccc1)Oc1ccccc1 | 7.61 µM (active) | –
CCOP(=S)(Oc1ccc([N+](=O)[O-])cc1)c1ccccc1 (stereo unspecified) | – | inactive
CC(Cl)(Cl)C(=O)O | – | inactive
COCCOCCO | – | inactive
CCCCC(CC)COP(=O)(Oc1ccccc1)Oc1ccccc1 (stereo unspecified) | – | inactive
